# TRHR agonist: qHTS for Small Molecule Agonists and Allosteric Enhancers of Human TRH Receptor: Primary Screen for Agonists; Thyrotropin-releasing hormone receptor (Homo sapiens), P34981; AID 493084, 2011; activation, % at 2 µM; 0.18% of 360,000 active; TRHR cells, calcium flux fluo-8, FDSS agonist mode; note: 0% is about no effect
# Target sequence (P34981 whole entry, looked up): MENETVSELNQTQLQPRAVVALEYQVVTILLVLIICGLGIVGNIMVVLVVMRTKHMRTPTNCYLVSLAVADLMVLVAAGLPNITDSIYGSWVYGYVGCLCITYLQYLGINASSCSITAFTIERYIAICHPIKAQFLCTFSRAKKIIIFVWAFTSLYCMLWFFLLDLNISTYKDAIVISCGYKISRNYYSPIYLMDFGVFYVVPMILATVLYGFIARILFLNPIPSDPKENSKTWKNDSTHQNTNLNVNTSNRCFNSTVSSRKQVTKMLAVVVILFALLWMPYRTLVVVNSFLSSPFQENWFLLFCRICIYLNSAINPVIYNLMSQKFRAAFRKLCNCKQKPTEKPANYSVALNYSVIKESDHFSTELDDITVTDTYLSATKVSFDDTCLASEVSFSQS
#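 In this calcium-flux screen, cells bearing human TRHR are dye-loaded with fluo-8, baselined for 10 cycles, then exposed to library compounds; positive kinetic calcium responses during the agonist phase mark hits, with TRH as control.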
# D1 PAM: Potentiators of Human D1 Dopamine Receptor: qHTS | potentiation, % at 10 µM | HEK293 TREx D1 cells, calcium flux, dopamine EC20 potentiation | D(1A) dopamine receptor (Homo sapiens), P21728 | AID 504651, 2011 | 0.036% of 360,000 active; in the data active = potentiation above about 30%; note: 0% is about no effect
# D1 antagonist: Antagonist of Human D 1 Dopamine Receptor: qHTS; AID 504652, 2011; activity change, negative = inhibition, % at 10 µM; 3.2% of 360,000 active; HEK293 TREx D1 cells, calcium flux, dopamine EC80; stronger effect = lower value; D(1A) dopamine receptor (Homo sapiens), P21728; in the data active = activity change below about -30%; note: % is set by controls: 0 for no effect and ±100 for the full control effect
#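 Tetracycline-induced HEK293 T-REx cells with force-coupled D1 receptor were loaded with a no-wash calcium dye. Compound was added after a 10 s baseline and read kinetically for 180 s; EC80 dopamine was then added and calcium flux followed another 180 s.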
# D1 agonist: Allosteric Agonists of the Human D1 Dopamine Receptor: qHTS | AID 504660, 2011 | D(1A) dopamine receptor (Homo sapiens), P21728 | HEK293 T-REx D1 cells, calcium flux, agonist mode | activation, % at 2 µM | 1% of 360,000 active; note: 0% is about no effect
#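 Tetracycline-induced HEK293 TREx D1 cells, force-coupled to calcium signalling, were dye-loaded with a no-wash calcium kit. Compound was pin-added after a 10 s baseline. Fluorescence was read kinetically at 1 cycle/s for 180 s, with calcium rises flagged as agonism.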
# TRHR enhancer: qHTS for Small Molecule Agonists and Allosteric Enhancers of Human TRH Receptor: Primary Screen for Enhancers | TRHR cells, fluo-8 calcium fluorescence, EC20 TRH enhancement | Thyrotropin-releasing hormone receptor (Homo sapiens), P34981 | AID 493056, 2011 | enhancement, % at 2 µM | 0.66% of 360,000 active; in the data active = enhancement above about 30%; note: 0% is about no effect
#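 TRHR-expressing cells loaded with fluo-8 calcium dye were read kinetically (ex 480/em 530) during compound addition, then stimulated with an EC20 of TRH (10 nM final). Enhancement of the Gq-mediated intracellular calcium response was scored.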
# An asterisk follows results filed as active; . = not tested or not shown. This is a sample that favours compounds with a hit; in the whole collection about 4.6% have one here. Cut-off read from the data, not from the text of the source, unless noted: active = activation above about 30%; inactive = the rest.
SMILES,TRHR agonist,D1 PAM,D1 antagonist,D1 agonist,TRHR enhancer
CCC(NC(=O)c1cc(COc2ccc(OC)cc2Cl)on1)c1ccncc1 (stereo unspecified),1,-2,-26,25,4
Cc1ccc(NC(=O)N2CCN3CCCCC3C2)cc1C (stereo unspecified),0,-2,-36*,-1,0
CCN(CC)S(=O)(=O)c1ccc2c(c1)c(=O)c(C(=O)N1CCc3ccccc3C1)cn2C,-1,5,-37*,0,-4
CC(C)Cc1nnc(NC(=O)CCC(=O)N2CCCCC2)s1,0,-3,5,2,4
CCOC(=O)/C(=N/Nc1ccc(OC)cc1)N1CCCc2ccccc21,-1,-3,-42*,0,-3
CC(=O)c1ccc(NC(=O)CN2C(=O)/C(=C/C(C)=C/c3ccccc3)SC2=S)cc1,0,-6,-5,3,-5
O=C(Cn1c(SCc2ccccc2)nc2ccccc21)N1CCOCC1,0,1,-18,6,2
COc1cc(-c2nnc(SCC(=O)NC3CCCC3)n2C)cc(OC)c1O,0,-4,-41*,2,-2
COC(=O)c1c(C(=O)OC)c(-c2ccc(OC)cc2)n2c1CS(=O)(=O)C2,1,-6,-8,9,4
Cc1cccc(-c2nsc(SCC(=O)N3CCCC3)n2)c1,0,-1,-37*,5,-9
COCCCNC(=O)/C(C#N)=C/c1ccc(F)cc1,5,-1,-4,5,3
Cc1ccccc1Nc1c2c(nc3nncn13)CCC2,-1,2,6,-1,0
O=C(CCn1c(=O)sc2ccccc21)NCc1ccc2c(c1)OCO2,-1,-4,-17,-3,-1
Cc1ccc2c(c1)N(C(=O)c1ccc(F)cc1)C(C)(C)CC2(C)c1ccccc1 (stereo unspecified),-1,2,4,1,-5
O=C(Nc1cccc(Cl)c1)c1cc(S(=O)(=O)N2CCC3(CC2)OCCO3)ccc1F,1,4,-2,-1,7
CCN(CCn1cccn1)C(=O)c1cc(COc2ccc(F)c(F)c2)on1,0,-4,-32*,12,-2
CCOc1ccc(NC(=O)CN(C)S(=O)(=O)c2ccc3[nH]c4c(c3c2)CCCC4)cc1,0,-1,-7,-2,-7
COc1ccc(C(=O)NC2CC2)cc1OC1CCN(Cc2cc(C)c(C)cc2C)CC1,0,-16,-86*,1,12
CCc1ccccc1NS(=O)(=O)c1ccc2[nH]cc(C(=O)N3CCCCC3)c(=O)c2c1,-1,-1,3,-2,15
COc1cc(OC)c(NC(=O)Nc2ccccc2OCc2cc(=O)n3cc(C)ccc3n2)cc1Cl,0,-3,-9,-2,-7
CC(C)OP(=O)(c1ccc(N(C)C)cc1)C(Nc1ccccc1)c1ccccc1 (stereo unspecified),0,-17,-40*,-1,-3
COc1ccccc1CCC(=O)Nc1ccc2c(c1)CN(CCCn1cccn1)CC2,0,-6,2,0,1
CC(=O)N1N=C(c2ccc(C)cc2)OC1c1cccnc1 (stereo unspecified),0,-2,-32*,1,1
Cc1ccc(C2=NN(S(C)(=O)=O)C(c3cccs3)C2)cc1 (stereo unspecified),0,-11,-48*,0,-21
COc1cc(/C=C2/C(=O)NN(c3cccc(C)c3)C2=O)cc([N+](=O)[O-])c1O,0,17,-4,1,9
Cc1nn(-c2cc(C(F)(F)F)ccc2Cl)c2nc(C(Cl)(Cl)Cl)[nH]c(=O)c12,-1,-16,-38*,4,0
O=c1oc2c(CN3CCN(CCO)CC3)c(O)ccc2cc1-c1ccccc1,2,-1,-4,-1,-2
O=C(c1cc2c(=O)n3ccccc3nc2s1)N1CCN(Cc2ccc3c(c2)OCO3)CC1,0,-1,-31*,0,-3
COc1ccc2c(c1OC)C(=O)OC2CC(=O)O (stereo unspecified),1,0,-30*,1,-1
S=C(Nc1ccc(N2CCOCC2)cc1)Nc1ccc2nc(-c3ccco3)c(-c3ccco3)nc2c1,23,-4,-8,57*,-3

# Source: PubChem
